Hits are enriched below; roughly 8.1% of the tested compounds scored in any of these assays.
MCF10A rerep: induces DNA re-replication in MCF 10a normal breast cells; MCF 10A DNA re-replication, Hoechst nuclear intensity, 48 h; Potency, µM (series often up to 46.1 µM), actives largely listed as activators; actives 2.9% (n = 350,000); also: nearly all actives have a fitted effect of over 50% in size
KB-V1 cytotox: KB-V1 MDR subline cytotoxicity; actives 3.4% (n = 400,000); KB-V1 MDR cells viability, CellTiter-Glo, 72 h; Potency, µM (top dose mostly 46.1 µM), hits mostly cytotoxic; also: nearly all actives have a fitted effect of over 60% in size
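Cells of the MDR subline KB-V1 are plated, dosed with compound at multiple concentrations, and incubated 72 h at 37 degrees C; CellTiter-Glo is then added and luminescence read after 10 min.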
SW480 rereplic: DNA re-replication induction in SW480 cells; SW480 DNA re-replication, Hoechst DNA content imaging, 48 h; Potency, µM (top dose mostly 46.1 µM), most hits filed as activators; actives 1.8% (n = 340,000); AID 624297; also: nearly all actives have a fitted effect of over 55% in size
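Readout is total intensity of Hoechst-stained nuclei, excited at 405 nm and collected at 500-530 nm. Compound treatment lasted 48 hr at 37 C in 5% CO2 before staining.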
KB-3-1 cytotox: kills parental KB-3-1 adenocarcinoma cells. KB-3-1 viability, CellTiter-Glo ATP luminescence, 72 h. Potency, µM (series often up to 46.1 µM), actives largely listed as cytotoxic. actives 1.4% (n = 400,000). AID 1347075; also: nearly all actives have a fitted effect of over 60% in size
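Using CellTiter-Glo luminescence, growth of non-resistant KB-3-1 adenocarcinoma cells is assessed 72 h after pin-tool compound addition at 37 °C. Normalized responses across the concentration series yield fitted curves.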
ELG1 repair inh: blocks ELG1-dependent DNA repair in HEK293T cells | actives 2.3% (n = 330,000) | Potency, µM (series often up to 46.1 µM), usual class: inhibitors | HEK293T ELG1-luciferase reporter, luminescence, 16 h; DNA damage induced by 5-fluorouridine; also: nearly all actives have a fitted effect of over 55% in size
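Step one: seed 2,000 cells per well. Step two: pin-transfer compound or DMSO alongside 5-fluorouridine. Step three: incubate 16 hr, 37 °C, 5% CO2. Step four: add ONE-Glo, wait 30 min, read luminescence.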
Large screens that a line does not name were inactive. Calls follow the shape of the dose curve; as a rule, active = well fitted curve in the direction sought with a large enough effect; inconclusive = small, poorly fitted or top-dose-only effect, or another doubt; inactive = no such curve, though single readings can be large; an effect the other way counts as inactive or inconclusive.

CC1=CC(=C(c2ccc(N)cc2)c2ccc(N)cc2)C=CC1=N	KB-V1 cytotox inconclusive, KB-3-1 cytotox 2.3µM (no result: ELG1 repair inh)
O=C(Nc1ccc(F)c(Cl)c1)c1csc([C@H]2C[C@H](O)[C@@H](CO)O2)n1	none (no result: MCF10A rerep, SW480 rereplic, ELG1 repair inh)
COc1cc(CCC(=O)NCc2ccc3c(c2)OCO3)cc(OC)c1OC	none
CC1CCN(C(C(=O)Nc2ccc(C(C)C)cc2)c2ccc3c(c2)OCO3)CC1 (centres undefined)	MCF10A rerep inconclusive, KB-3-1 cytotox inconclusive
O=C(CSc1ncnc2c1nnn2Cc1ccccc1)NC1CCCCC1	MCF10A rerep 23µM, SW480 rereplic inconclusive
NC(=O)c1c(NC(=O)C2COc3ccccc3O2)sc2c1CCN(Cc1ccccc1)C2 (centres undefined)	MCF10A rerep 23µM, KB-V1 cytotox inconclusive, SW480 rereplic inconclusive, KB-3-1 cytotox inconclusive
CC(C)Cc1nc2oc3c(Cl)ncnc3c2c2c1CCC2	MCF10A rerep inconclusive, SW480 rereplic 4.1µM, ELG1 repair inh inconclusive
CC(=O)c1cccc(NC(=O)c2ccc(N(Cc3ccccc3C)S(C)(=O)=O)cc2)c1	MCF10A rerep inconclusive, KB-3-1 cytotox inconclusive, ELG1 repair inh 25.9µM
COC(=O)C1=C(C)N(C)C(=O)/C1=C\c1ccco1	none
Cn1ncc2c(Nc3ccc(O)cc3)nc(Cl)nc21	ELG1 repair inh inconclusive
Cc1ccc(NC(=O)c2cn(-c3ccccc3)nc2-c2ccccc2)cc1	KB-V1 cytotox inconclusive (no result: MCF10A rerep, SW480 rereplic, ELG1 repair inh)
Cc1ccc(C)c(OCC(O)CN2CCN(CCN3C(=O)c4cccc5cccc(c45)C3=O)CC2)c1 (centres undefined)	MCF10A rerep inconclusive, KB-V1 cytotox inconclusive, SW480 rereplic inconclusive, KB-3-1 cytotox 16µM, ELG1 repair inh 18µM
COc1ccc(OCC(=O)NC2CCCc3ccccc32)cc1 (centres undefined)	ELG1 repair inh inconclusive
COc1ccc(S(=O)(=O)N2CCC(C(=O)NCCOc3ccccc3F)CC2)cc1OC	KB-V1 cytotox 23.1µM
COCCCNc1ncnc2c1[nH]c1ccccc12	none (no result: MCF10A rerep, KB-V1 cytotox, SW480 rereplic, KB-3-1 cytotox)
COc1ccc(-c2coc3c2c(C)cc2oc(=O)c(C)c(C)c23)cc1	none (no result: MCF10A rerep, SW480 rereplic, ELG1 repair inh)
O=C(Nc1ccc(Cl)cc1)c1cc2c(cc1O)[nH]c1ccccc12	MCF10A rerep 4.61µM, KB-V1 cytotox inconclusive, KB-3-1 cytotox inconclusive, ELG1 repair inh inconclusive
CCC1(C)Cc2c(sc3[nH]c(=O)[nH]c(=O)c23)CS1 (centres undefined)	KB-V1 cytotox 12µM
CCn1c(CCNC(=O)c2cccs2)nnc1SCC(=O)Nc1nc(-c2ccccc2)cs1	MCF10A rerep inconclusive, KB-V1 cytotox inconclusive, ELG1 repair inh 23.1µM
O=C(NNC(=S)NC1CCCCC1)c1cccs1	KB-V1 cytotox 23µM
Cc1csc(NC(=O)C2CCCN2C(=O)Oc2ccccc2)n1 (centres undefined)	none
O=C1C2C3C=CC(C3)C2C(=O)N1/N=C/c1cn(Cc2ccc(F)cc2)c2ccccc12 (centres undefined)	MCF10A rerep inconclusive, KB-3-1 cytotox inconclusive, ELG1 repair inh inconclusive
Cc1ccc(C(=O)OC(C)C(=O)N(C)C2CCCCC2)cc1S(=O)(=O)N1CCCCC1 (centres undefined)	ELG1 repair inh inconclusive
COc1ccc(CNC(=O)COC(=O)c2n[nH]c3ccccc23)cc1OC	MCF10A rerep inconclusive, ELG1 repair inh 16.4µM
Cc1nn2c(NCc3ccccn3)c3c(nc2c1-c1ccccc1)CCC3	KB-V1 cytotox 9.2µM, SW480 rereplic inconclusive, KB-3-1 cytotox inconclusive, ELG1 repair inh 10µM
O=c1c(-c2ccccc2)c1-c1ccccc1	MCF10A rerep inconclusive, SW480 rereplic 6µM (no result: KB-V1 cytotox, KB-3-1 cytotox, ELG1 repair inh)
O=c1cc(N2CCCCC2)c(-c2ccccc2)nn1Cc1c(Cl)cccc1Cl	MCF10A rerep 21µM, KB-V1 cytotox inconclusive, KB-3-1 cytotox inconclusive, ELG1 repair inh inconclusive
Cc1ccc(-c2[nH]ncc2/C=N/n2c(COc3ccccc3C)nc3ccccc3c2=O)cc1	MCF10A rerep 5.8µM, KB-V1 cytotox inconclusive, SW480 rereplic inconclusive, KB-3-1 cytotox inconclusive, ELG1 repair inh 2.59µM
Oc1oc(-c2ccccc2)nc1C=Nc1ccccc1	ELG1 repair inh inconclusive
COc1ccc(S(=O)(=O)N2c3ccccc3OCC2c2ccccc2)cc1 (centres undefined)	MCF10A rerep 5.8µM, KB-V1 cytotox 5.8µM, SW480 rereplic 3.7µM, KB-3-1 cytotox 8.2µM, ELG1 repair inh inconclusive
COc1ccc2sc(N(Cc3cccnc3)C(=O)CCc3ccccc3)nc2c1	KB-V1 cytotox inconclusive (no result: MCF10A rerep, SW480 rereplic, ELG1 repair inh)
COc1ccc(NC(=O)/C(N=Nc2cc(S(=O)(=O)Nc3ccc(OC)cc3)ccc2OC)=C(\C)O)cc1	MCF10A rerep 0.581µM, KB-3-1 cytotox inconclusive
COc1ccc(NC(=O)c2nc[nH]c2C(=O)N2CCN(C(=O)OC(C)(C)C)CC2)cc1	SW480 rereplic inconclusive
CCOC(=O)c1ccccc1NC(=O)c1ccc(F)cc1	none (no result: ELG1 repair inh)
CCOC(=O)C1CCCN(c2cc(C)nc3cc(-c4ccc(F)cc4)nn23)C1 (centres undefined)	ELG1 repair inh inconclusive
COc1cccc(C2CC(c3cccs3)=NN2C(=O)CSc2nc3ccccc3s2)c1OC (centres undefined)	MCF10A rerep inconclusive, KB-V1 cytotox 11.6µM, SW480 rereplic inconclusive, KB-3-1 cytotox inconclusive
CCOC(=O)c1ccc(-n2ccnc2)c(NC(=O)c2cccc(Br)c2)c1	none
CCN(c1ccccc1)S(=O)(=O)c1ccc(OC)c(NC(=O)Cc2ccccc2OC)c1	KB-3-1 cytotox inconclusive
Cc1nc2c(=O)n(C)c(=O)n(C)c2nc1Cl	MCF10A rerep 1.8µM, KB-V1 cytotox inconclusive, SW480 rereplic inconclusive, KB-3-1 cytotox 15µM, ELG1 repair inh inconclusive
Cc1cccc(NC(=S)N/N=C/c2cccn2Cc2ccc(F)cc2)c1	MCF10A rerep 8.2µM, KB-V1 cytotox inconclusive, ELG1 repair inh inconclusive
CCN(c1ccccc1)S(=O)(=O)c1ccc(Cl)c(NC(=O)CSc2ncn[nH]2)c1	KB-V1 cytotox 23µM
CCN(CC)S(=O)(=O)c1ccc(C)c(NC(=O)CSc2nc3ccccc3[nH]2)c1	KB-V1 cytotox inconclusive, ELG1 repair inh inconclusive (no result: SW480 rereplic)
O=C1c2ccccc2S(=O)(=O)c2cc(C(=O)N(c3ccccn3)c3ccccn3)ccc21	KB-V1 cytotox 14.6µM
COc1ccc(C(=O)N2CCN(c3nc(C4CC4)nc4sc(C)c(C)c34)CC2)cc1	MCF10A rerep inconclusive, KB-V1 cytotox 23µM, KB-3-1 cytotox inconclusive, ELG1 repair inh inconclusive
N#CC1=C(N)N2C(=C(C#N)C1c1ccc(Br)cc1)Nc1ccccc12 (centres undefined)	MCF10A rerep 2.1µM, SW480 rereplic 16µM, ELG1 repair inh 2.9µM
Cc1nc(NS(=O)(=O)c2ccc(N)cc2)nc(C)c1Br	none (no result: KB-V1 cytotox, KB-3-1 cytotox, ELG1 repair inh)
COc1ccccc1OCC(=O)Nc1cc(S(=O)(=O)N2CCOCC2)ccc1N1CCCCC1	ELG1 repair inh 26µM
N#C/C(=C\c1ccc(N2CCOCC2)c([N+](=O)[O-])c1)c1nc2ccccc2[nH]1	KB-V1 cytotox 10µM, KB-3-1 cytotox inconclusive, ELG1 repair inh inconclusive
CCOc1ccc(NC(=O)c2ccc(Cn3nc(C)cc3C)o2)cc1	none
O=C(NC1CCCC1)C(c1ccc(F)cc1)N(Cc1ccc(F)cc1)C(=O)CCl (centres undefined)	KB-V1 cytotox 18µM, SW480 rereplic inconclusive, KB-3-1 cytotox inconclusive

Compound activity (PubChem BioAssay)
